The values that follow come from ChEMBL document CHEMBL1961873, “Compounds: GSK PKIS; Assays: Nanosyn kinase panel” (2012).

The target in test [1] is Mitogen-activated protein kinase 3 (Homo sapiens) (UniProt P27361). Conditions: at 1 µM.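 Also: values are mean percent inhibition of MAPK3.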
The target in test [2] is SRSF protein kinase 3 (Homo sapiens) (UniProt Q9UPE1). Conditions: at 0.1 µM.
Test [3] shares this target. Conditions: at 1 µM.
The target of test [4] is Mitogen-activated protein kinase 14 (Homo sapiens) (UniProt Q16539). Conditions: at 0.1 µM.
Mitogen-activated protein kinase 14 (Homo sapiens), sequence (Q16539 whole entry): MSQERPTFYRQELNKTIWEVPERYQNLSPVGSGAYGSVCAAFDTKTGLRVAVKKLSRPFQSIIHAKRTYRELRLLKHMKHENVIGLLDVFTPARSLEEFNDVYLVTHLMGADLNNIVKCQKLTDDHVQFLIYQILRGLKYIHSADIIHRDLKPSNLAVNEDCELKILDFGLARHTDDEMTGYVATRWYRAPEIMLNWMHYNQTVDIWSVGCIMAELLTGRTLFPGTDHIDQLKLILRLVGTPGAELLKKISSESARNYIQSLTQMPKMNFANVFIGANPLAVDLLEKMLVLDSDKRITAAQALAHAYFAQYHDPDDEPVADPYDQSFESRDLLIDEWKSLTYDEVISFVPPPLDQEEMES
For test [5] the target is unchanged. The conditions noted are these: at 1 µM.
Test [6] addresses Mitogen-activated protein kinase 11 (Homo sapiens) (UniProt Q15759). The conditions noted are these: at 0.1 µM.
The target is the same in test [7]. Conditions: at 1 µM.
Test [8] addresses T1, Mitogen-activated protein kinase 13 (Homo sapiens) (UniProt O15264).
T1 sequence (whole entry): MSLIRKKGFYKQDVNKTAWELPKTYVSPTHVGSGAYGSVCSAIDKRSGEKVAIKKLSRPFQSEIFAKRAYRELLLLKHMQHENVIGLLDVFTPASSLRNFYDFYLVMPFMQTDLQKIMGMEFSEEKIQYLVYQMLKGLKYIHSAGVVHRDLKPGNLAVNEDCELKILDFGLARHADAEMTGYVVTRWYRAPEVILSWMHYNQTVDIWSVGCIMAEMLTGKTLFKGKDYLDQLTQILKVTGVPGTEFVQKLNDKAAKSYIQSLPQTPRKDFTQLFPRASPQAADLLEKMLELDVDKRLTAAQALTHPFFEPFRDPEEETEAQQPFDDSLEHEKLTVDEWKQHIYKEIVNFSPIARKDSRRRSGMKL
The conditions noted are these: at 0.1 µM.

Test [9] has as its target T1, Mitogen-activated protein kinase 13 (Homo sapiens). The conditions noted are these: at 1 µM.
Test [10] addresses T2, Mitogen-activated protein kinase 12 (Homo sapiens) (UniProt P53778).
T2 sequence (whole entry): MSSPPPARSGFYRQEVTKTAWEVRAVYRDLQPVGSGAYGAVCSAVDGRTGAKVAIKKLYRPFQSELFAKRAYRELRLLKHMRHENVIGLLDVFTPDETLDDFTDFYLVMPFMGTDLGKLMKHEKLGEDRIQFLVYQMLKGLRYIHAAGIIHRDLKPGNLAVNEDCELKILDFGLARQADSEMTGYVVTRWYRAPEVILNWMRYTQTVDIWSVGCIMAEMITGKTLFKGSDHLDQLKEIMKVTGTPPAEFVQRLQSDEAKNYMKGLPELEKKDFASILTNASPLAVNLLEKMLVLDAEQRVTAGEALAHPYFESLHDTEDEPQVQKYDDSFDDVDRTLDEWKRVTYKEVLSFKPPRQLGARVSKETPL
The conditions noted are these: at 0.1 µM.

Test [11] concerns the target T2, Mitogen-activated protein kinase 12 (Homo sapiens). Conditions: at 1 µM.
In test [12] the target is SRSF protein kinase 1 (Homo sapiens) (UniProt Q96SB4). Conditions: at 0.1 µM.
SRSF protein kinase 1 (Homo sapiens), sequence (Q96SB4 whole entry): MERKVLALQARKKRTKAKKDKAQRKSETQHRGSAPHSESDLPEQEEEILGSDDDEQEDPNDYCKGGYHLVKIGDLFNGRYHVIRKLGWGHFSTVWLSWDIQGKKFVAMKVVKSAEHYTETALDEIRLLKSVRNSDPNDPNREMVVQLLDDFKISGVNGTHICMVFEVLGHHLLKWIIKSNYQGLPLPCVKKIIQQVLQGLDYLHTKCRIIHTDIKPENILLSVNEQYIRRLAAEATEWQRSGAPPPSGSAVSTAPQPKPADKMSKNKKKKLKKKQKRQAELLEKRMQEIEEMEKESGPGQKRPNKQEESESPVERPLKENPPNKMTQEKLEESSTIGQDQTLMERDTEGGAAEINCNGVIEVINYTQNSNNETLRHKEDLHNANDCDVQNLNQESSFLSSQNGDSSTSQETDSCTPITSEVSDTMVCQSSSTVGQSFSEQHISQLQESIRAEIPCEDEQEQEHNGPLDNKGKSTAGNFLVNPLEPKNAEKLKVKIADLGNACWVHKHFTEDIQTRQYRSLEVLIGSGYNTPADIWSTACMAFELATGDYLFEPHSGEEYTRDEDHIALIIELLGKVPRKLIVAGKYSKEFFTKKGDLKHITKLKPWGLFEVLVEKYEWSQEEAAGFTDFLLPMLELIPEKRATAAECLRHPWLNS
Test [13] has the same target. The conditions noted are these: at 1 µM.
The target in test [14] is Phosphatidylinositol 4,5-bisphosphate 3-kinase catalytic subunit alpha isoform (Homo sapiens) (UniProt P42336). Conditions: at 0.1 µM.
Phosphatidylinositol 4,5-bisphosphate 3-kinase catalytic subunit alpha isoform (Homo sapiens), sequence (P42336 whole entry, canonical isoform): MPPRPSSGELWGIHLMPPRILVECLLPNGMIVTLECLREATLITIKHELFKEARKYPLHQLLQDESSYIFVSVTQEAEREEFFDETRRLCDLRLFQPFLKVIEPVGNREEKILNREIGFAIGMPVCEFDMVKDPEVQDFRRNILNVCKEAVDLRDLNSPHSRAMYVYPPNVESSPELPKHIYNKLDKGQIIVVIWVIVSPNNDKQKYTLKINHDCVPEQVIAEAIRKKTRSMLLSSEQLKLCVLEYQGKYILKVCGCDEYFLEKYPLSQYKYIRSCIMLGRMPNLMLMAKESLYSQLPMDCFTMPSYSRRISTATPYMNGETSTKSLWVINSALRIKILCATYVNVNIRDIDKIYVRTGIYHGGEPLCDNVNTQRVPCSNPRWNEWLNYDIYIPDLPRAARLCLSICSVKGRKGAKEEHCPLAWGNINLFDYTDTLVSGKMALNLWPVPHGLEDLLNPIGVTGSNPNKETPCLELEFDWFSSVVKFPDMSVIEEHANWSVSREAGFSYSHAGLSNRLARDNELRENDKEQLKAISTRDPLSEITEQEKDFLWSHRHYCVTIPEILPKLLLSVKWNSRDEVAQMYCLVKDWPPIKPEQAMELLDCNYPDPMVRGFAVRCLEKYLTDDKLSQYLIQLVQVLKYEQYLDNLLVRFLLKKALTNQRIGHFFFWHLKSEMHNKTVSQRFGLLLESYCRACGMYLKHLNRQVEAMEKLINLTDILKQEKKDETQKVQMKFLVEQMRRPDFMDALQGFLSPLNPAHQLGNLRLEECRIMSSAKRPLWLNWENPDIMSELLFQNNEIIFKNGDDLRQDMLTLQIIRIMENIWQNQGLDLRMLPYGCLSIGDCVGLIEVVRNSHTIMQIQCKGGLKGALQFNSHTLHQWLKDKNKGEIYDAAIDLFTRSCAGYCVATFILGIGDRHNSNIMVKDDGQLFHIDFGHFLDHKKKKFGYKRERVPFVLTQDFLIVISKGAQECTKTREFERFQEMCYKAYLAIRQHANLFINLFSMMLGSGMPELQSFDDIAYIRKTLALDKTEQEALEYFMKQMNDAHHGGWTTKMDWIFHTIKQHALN
Test [15] shares this target. The conditions noted are these: at 1 µM.
Test [16] has as its target T3, Phosphatidylinositol 4,5-bisphosphate 3-kinase catalytic subunit delta isoform (Homo sapiens) (UniProt O00329).
T3 sequence (whole entry): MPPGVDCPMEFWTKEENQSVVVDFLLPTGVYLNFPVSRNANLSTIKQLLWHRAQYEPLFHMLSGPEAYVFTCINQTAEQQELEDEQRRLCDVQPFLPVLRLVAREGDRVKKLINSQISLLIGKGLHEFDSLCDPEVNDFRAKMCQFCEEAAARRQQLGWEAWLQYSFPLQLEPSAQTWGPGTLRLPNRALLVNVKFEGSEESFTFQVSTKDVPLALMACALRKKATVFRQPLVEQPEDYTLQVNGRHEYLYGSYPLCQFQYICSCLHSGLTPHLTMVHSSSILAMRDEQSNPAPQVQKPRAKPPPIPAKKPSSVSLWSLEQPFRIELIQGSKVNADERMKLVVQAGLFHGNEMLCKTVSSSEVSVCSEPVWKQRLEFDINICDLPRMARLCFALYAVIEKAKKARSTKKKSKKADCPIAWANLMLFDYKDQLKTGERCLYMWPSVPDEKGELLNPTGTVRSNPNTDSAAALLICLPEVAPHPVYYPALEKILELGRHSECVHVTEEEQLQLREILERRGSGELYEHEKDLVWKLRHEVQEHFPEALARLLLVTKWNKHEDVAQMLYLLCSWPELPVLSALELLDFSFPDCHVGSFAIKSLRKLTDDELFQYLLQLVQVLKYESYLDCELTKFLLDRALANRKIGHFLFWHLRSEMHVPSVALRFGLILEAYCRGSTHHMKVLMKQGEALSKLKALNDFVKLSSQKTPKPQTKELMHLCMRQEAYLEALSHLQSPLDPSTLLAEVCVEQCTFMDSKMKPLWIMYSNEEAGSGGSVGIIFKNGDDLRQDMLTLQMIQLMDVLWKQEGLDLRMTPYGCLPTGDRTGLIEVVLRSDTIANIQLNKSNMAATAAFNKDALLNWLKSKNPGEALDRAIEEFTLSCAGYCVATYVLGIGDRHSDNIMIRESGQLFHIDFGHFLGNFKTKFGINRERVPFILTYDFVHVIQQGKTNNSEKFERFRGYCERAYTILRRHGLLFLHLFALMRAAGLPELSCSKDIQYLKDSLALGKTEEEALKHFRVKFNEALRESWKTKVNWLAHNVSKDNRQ
The conditions noted are these: at 0.1 µM.

In test [17] the target is T3, Phosphatidylinositol 4,5-bisphosphate 3-kinase catalytic subunit delta isoform (Homo sapiens). Conditions: at 1 µM.
Test [18] addresses Phosphatidylinositol 4-kinase beta (Homo sapiens) (UniProt Q9UBF8). The conditions noted are these: at 0.1 µM.
The target is the same in test [19]. The conditions noted are these: at 1 µM.
Test [20] concerns the target Sphingosine kinase 1 (Homo sapiens) (UniProt Q9NYA1). The conditions noted are these: at 0.1 µM.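 Also: mean percent inhibition of SPHK1 activity, measured within the GSK PKIS screening panel.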

Mitogen-activated protein kinase 11 (Homo sapiens), sequence (Q15759 whole entry): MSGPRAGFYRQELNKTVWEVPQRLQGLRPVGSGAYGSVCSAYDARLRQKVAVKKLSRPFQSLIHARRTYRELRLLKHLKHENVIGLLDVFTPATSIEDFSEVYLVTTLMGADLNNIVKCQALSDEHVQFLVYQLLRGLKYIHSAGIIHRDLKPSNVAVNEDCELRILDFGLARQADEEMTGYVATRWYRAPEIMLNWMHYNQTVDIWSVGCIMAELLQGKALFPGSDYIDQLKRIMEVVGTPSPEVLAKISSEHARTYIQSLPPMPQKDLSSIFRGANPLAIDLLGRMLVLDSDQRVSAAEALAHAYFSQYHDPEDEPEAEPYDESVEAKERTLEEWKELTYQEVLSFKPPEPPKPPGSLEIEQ
Sphingosine kinase 1 (Homo sapiens), sequence (Q9NYA1 whole entry): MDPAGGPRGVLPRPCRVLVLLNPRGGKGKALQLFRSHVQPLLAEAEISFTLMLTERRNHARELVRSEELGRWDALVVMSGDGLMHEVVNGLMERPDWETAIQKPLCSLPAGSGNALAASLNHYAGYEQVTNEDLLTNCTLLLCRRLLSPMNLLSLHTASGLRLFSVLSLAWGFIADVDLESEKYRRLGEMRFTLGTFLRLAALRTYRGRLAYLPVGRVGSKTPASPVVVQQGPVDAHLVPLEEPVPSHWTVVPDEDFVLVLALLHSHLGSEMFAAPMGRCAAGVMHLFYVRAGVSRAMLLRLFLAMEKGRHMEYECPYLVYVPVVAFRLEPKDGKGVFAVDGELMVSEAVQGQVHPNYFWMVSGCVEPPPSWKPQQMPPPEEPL
SRSF protein kinase 3 (Homo sapiens), sequence (Q9UPE1 whole entry): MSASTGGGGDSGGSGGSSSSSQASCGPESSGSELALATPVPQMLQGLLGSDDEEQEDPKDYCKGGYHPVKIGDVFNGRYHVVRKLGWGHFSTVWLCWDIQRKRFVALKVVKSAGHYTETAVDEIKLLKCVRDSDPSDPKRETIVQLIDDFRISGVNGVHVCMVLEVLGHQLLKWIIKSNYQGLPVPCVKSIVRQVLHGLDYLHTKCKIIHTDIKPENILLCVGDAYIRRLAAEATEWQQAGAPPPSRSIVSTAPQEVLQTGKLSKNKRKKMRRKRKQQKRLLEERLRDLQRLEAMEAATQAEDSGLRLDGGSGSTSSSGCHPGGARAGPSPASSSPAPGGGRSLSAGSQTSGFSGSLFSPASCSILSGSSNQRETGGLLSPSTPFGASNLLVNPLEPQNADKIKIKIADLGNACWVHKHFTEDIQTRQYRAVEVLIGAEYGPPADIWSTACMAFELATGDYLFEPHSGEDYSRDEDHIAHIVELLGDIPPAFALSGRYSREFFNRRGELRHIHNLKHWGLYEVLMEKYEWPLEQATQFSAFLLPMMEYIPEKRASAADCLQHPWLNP
Mitogen-activated protein kinase 3 (Homo sapiens), sequence (P27361 whole entry): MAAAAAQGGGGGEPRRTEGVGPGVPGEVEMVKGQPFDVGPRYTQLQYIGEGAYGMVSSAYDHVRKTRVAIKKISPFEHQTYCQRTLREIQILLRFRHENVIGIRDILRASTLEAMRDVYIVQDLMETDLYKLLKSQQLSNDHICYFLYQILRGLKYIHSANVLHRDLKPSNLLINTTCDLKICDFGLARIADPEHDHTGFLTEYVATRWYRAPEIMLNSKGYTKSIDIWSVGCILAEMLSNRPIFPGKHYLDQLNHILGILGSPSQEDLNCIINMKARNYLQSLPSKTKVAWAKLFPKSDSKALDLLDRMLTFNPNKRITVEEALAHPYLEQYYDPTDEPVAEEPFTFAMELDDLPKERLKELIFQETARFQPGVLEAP
Phosphatidylinositol 4-kinase beta (Homo sapiens), sequence (Q9UBF8 2-816 limits assumed): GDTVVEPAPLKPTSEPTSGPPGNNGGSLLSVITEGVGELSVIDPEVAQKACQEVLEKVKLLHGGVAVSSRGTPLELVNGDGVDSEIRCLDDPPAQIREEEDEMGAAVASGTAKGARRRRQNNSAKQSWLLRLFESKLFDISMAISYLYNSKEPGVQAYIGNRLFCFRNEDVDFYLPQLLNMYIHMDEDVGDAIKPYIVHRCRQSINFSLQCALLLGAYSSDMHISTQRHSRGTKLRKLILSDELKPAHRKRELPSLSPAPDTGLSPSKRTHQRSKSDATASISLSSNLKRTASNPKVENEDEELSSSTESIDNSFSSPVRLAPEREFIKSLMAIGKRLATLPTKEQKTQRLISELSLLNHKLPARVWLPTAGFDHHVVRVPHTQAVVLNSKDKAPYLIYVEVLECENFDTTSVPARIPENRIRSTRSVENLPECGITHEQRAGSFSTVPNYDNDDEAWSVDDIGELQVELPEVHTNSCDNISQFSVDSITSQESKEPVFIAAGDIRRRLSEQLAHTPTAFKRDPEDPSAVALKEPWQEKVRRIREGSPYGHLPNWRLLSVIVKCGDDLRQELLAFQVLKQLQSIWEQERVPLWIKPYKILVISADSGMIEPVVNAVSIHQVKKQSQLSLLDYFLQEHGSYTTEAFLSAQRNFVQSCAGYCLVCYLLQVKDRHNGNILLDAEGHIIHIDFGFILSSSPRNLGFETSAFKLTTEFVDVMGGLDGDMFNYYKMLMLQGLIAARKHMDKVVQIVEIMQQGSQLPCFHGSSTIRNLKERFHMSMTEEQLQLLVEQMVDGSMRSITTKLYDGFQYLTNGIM

Regarding `CC(=O)NCc1cccc(C#Cc2cncnc2Nc2ccc(OCc3cccc(F)c3)c(Cl)c2)c1`, the inhibition is 2.72% in [1]; -1.32% in test [2]; -1.8% in test [3]; 1.05% in test [4]; -0.7% in test [5]; 1.26% in [6]. In addition, the inhibition in [7] is -0.84%; in test [8] it was -3.33%; in test [9], 0.78%; in [10], 0.11%; in test [11], 1.37%; in test [12], -0.72%. Moreover, the inhibition was -2.28% in [13]; -1.17% in test [14]; 0.49% in test [15]; -1.34% in test [16]; -0.33% in test [17]; -4.32% in [18]. In addition, the figures for the inhibition in test [19] and in test [20] were -2.4% and 2.94%, respectively.
As for `NS(=O)(=O)c1ccc(Nc2ncc(-c3ccccc3)o2)cc1`, the inhibition in test [1] is 3.8%; in test [2], -0.01%; in [3] it was 1.63%; in test [4] it was 3.61%; in [5], 9.04%; in test [6], 6.06%. The inhibition was 7.67% in test [7]; 3.81% in test [8]; 5.86% in [9]; 0.56% in [10]; 1.81% in [11]; -0.91% in test [12]. Besides, the inhibition is 0.75% in test [13]; 3.75% in test [14]; 2.69% in test [15]; 0.62% in test [16]; 3.33% in test [17]; -3.61% in test [18]. In addition, the figures for the inhibition in test [19] and in test [20] were 4.39% and 0.6%, respectively.
For the compound `CCn1cc(-c2ccnc3[nH]ccc23)c(-c2cccc(NC(=O)Nc3ccc(OCc4ccccc4)cc3)c2)n1`, the inhibition is 0.79% in [1]; -1.98% in test [2]; -1.89% in test [3]; 0.81% in test [4]; 1.53% in test [5]; 5.07% in test [6]. The inhibition in [7] is 3.29%; in test [8] it was -0.53%; in test [9], -2.06%; in test [10] it was -1.09%; in test [11] it was -0.76%; in test [12], -3.33%. In addition, the inhibition in test [13] is -4.16%; in [14] it was -0.66%; in test [15], 0.08%; in test [16], -0.3%; in test [17], 1.17%; in test [18], 2.47%. Further, the inhibition in test [19] was -1.05%; in test [20] it was -0.21%.
Consider `COc1cccc(-c2c[nH]c3c(N/N=C/c4ccncc4)ncnc23)c1`, for which the inhibition in [1] is 6.39%; in test [2] it was 1.36%; in test [3] it was 1.67%; in test [4], 7.04%; in test [5] it was 13.3%; in test [6] it was 2.44%. Further, the inhibition in test [7] is 7.25%; in [8] it was 6.19%; in test [9], 38.2%; in test [10], 1.88%; in test [11] it was 14.7%; in test [12], 0.71%. In addition, the inhibition was -1.68% in test [13]; 1.14% in [14]; 4.14% in test [15]; 0.94% in test [16]; 3.3% in test [17]; -3.02% in test [18]. For the same compound, the inhibition in test [19] is 0.08%; in test [20], -4.21%.
For `Fc1ccc(-c2nn3ccccc3c2-c2ccncc2)cc1`, the inhibition in test [1] is 0.82%; in test [2], -2.15%; in [3], 1.26%; in test [4], 41.4%; in [5], 81.2%; in test [6], 7.33%. For the same compound, the inhibition in test [7] is 38.7%; in test [8], -0.3%; in test [9] it was 0.46%; in test [10] it was 1.66%; in test [11], 1.62%; in test [12] it was -2.12%. Also, the inhibition is -2.82% in test [13]; 0.14% in [14]; 1.14% in test [15]; 0.32% in test [16]; 2.31% in [17]; -1.2% in [18]. Besides, the inhibition in test [19] was 1.37%; in test [20] it was -0.49%.
For `CCOc1ccc2c(-c3ccnc(Nc4cccc(C(F)(F)F)c4)n3)cnn2n1`, the inhibition in test [1] was 2.69%; in [2], -2.63%; in test [3], 1.62%; in test [4], 3.75%; in test [5], 1.48%; in test [6], 5.24%. In addition, the inhibition in [7] was 2.69%; in test [8], 1.99%; in test [9], 0.75%; in test [10], 0.81%; in [11], 0.81%; in test [12], -3.06%. Further, the inhibition is -3.22% in test [13]; 2.25% in [14]; 3.21% in test [15]; -0.36% in test [16]; 0.32% in [17]; -2.42% in test [18]. The inhibition was -0.91% in test [19] and 0.68% in test [20].
Consider `Fc1ccc(-c2cc(-c3c[nH]nc3-c3ccccn3)ccn2)cc1`, for which the inhibition was 4.81% in [1]; -1.32% in test [2]; 1.09% in test [3]; 5.14% in test [4]; 37% in test [5]; 5.12% in test [6]. Further, the inhibition was 12.5% in [7]; -1% in test [8]; 3.97% in [9]; 2.24% in test [10]; 3.28% in [11]; -0.82% in test [12]. The inhibition in [13] is 1.31%; in test [14], 4.44%; in test [15], 3.51%; in test [16], 2.06%; in test [17] it was 3.22%; in [18] it was -6.09%. Further, the inhibition was -0.81% in test [19] and 1.6% in test [20].

Usually inhibition stands for the drop in the measured response relative to a control, in per cent.
